Drawing on PubChem BioAssay AID1259422 (The Scripps Research Institute Molecular Screening Center, 2018), this text covers inhibition for 95 compounds.

Where “and” joins values, the source holds several entries; their conditions need not be identical. Equal entries are not always repeated. The campaign covered roughly 640,000 compounds. About 9,300 (1.5%) were called active. No stated cut-off is given here; in the data, active means inhibition above about 32%; inactive means the rest. The entries come from a sample that favours actives as a whole.

This test is described as follows: TEAD-YAP interaction inhibition, primary screen, TEAD-YAP interaction inhibitor project, luminescence, HEK-TIYL cells (AID 1259422).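 Further: 0% = median of test compound wells and 100% = reference inhibitor wells.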 The settings on record: TEAD-Gal4/YAP UAS-luciferase luminescence, at 9.12 µM, stronger effect = higher value.
In general, inhibition refers to the relative decrease from the control value, in per cent. Regarding `CCOc1cc(C2Nc3ccccc3C(=O)N2c2ccc(OC)cc2)ccc1O` (stereo not given), the inhibition was -26.9% (inactive).

As for `CN(CC(=O)Nc1ccccc1F)CC(=O)Nc1ccccc1Br`, the inhibition is -1.95% (inactive).

For the compound `CN1N=C(C(F)(F)F)/C(=N/OC(=O)c2ccc(Cl)cc2Cl)C1=O`, the inhibition is 6.23% (inactive).

In the case of `Cc1ccc2nc(-c3ccc(NC(=O)CCl)cc3)sc2c1`, the inhibition is 32% (active).

Turning to `FC(F)(F)c1cccc(N2CCN(CCN3CCOCC3)CC2)c1`, the inhibition is -6.06% (inactive).

For the compound `CCCOc1ccc(/C(O)=C2/C(=O)C(=O)N(CCN(C)C)C2c2ccc(Cl)cc2)cc1C` (stereo not given), the inhibition is 4.59% (inactive).

On to `Cc1ccccc1-n1c(C)cc(/C=C2\NC(=O)NC2=O)c1C`, for which the inhibition was 57.4% (active).

With `CCN1C/C(=C/c2ccc(NC(C)=O)cc2)C(=O)/C(=C/c2ccc(NC(C)=O)cc2)C1`, the inhibition was 77.6% (active).

`Nc1nonc1-c1nc2ccccc2n1CC(=O)Nc1cccc(F)c1`: the inhibition is 40.7% (active).

For the compound `Cc1cccc(C(=O)OCC(=O)NC2CCCCC2C)c1O` (stereo not given), the inhibition is 7.9% (inactive).

As for `CCCOc1ccc(N2C(=O)CC(N(CCC34CC5CC(CC(C5)C3)C4)C(C)=O)C2=O)cc1` (stereo not given), the inhibition was 1.87% (inactive).

`COc1ccc(-c2nc(C)cc(Nc3cc(OC)c(OC)c(OC)c3)n2)cc1`: the inhibition is 46.8% (active).

On to `COc1c(C(=O)Nc2ccc(NC(C)=O)cc2)ccc2ccccc12`, for which the inhibition was -28.1% (inactive).

Regarding `COc1cccc(/C=N/Nc2nc(=O)[nH]nc2C)c1OC`, the inhibition was -7.82% (inactive).

`CCOc1ccc(NC(=O)c2ccc(F)c(S(=O)(=O)NC3CCCCCC3)c2)cc1`: the inhibition was 43.4% (active).

For the compound `Cc1ccc(-c2cnn3c(NCc4ccc5c(c4)OCO5)ccnc23)cc1`, the inhibition was -8.18% (inactive).

For `O=S1(=O)Nc2cccc3cccc1c23`, the inhibition was 9.46% (inactive).

On to `Cc1ccc2[nH]c3c(=O)n(N)cnc3c2c1`, for which the inhibition is -5.24% (inactive).

Take `CC(=O)N1CCc2c(sc(NC(=O)CCS(=O)(=O)c3ccccc3)c2C#N)C1`: the inhibition is 3.65% (inactive).

As for `CCOc1ccc(C(=O)NCC(=O)OCC#N)cc1`, the inhibition was 0.54% (inactive).

Take `CCc1ccccc1NC(=O)c1cc2ccccc2oc1=O`: the inhibition is -2.07% (inactive).

`Nc1c(C(=O)N2CCCCC2)sc2nc3c(cc12)CCC3`: the inhibition was -59.9% (inactive).

As for `COc1ccc(C(=O)Nc2c3c(nn2-c2ccc(F)cc2)CS(=O)C3)c(OC)c1` (stereo not given), the inhibition was 0.99% (inactive).

Take `COc1cccc2c1OC1(CCN(C(=O)Cc3ccc(F)cc3F)CC1)OC2`: the inhibition was -1.73% (inactive).

With `COc1ccc(Cl)cc1S(=O)(=O)N1CCN(CC(=O)Nc2ccc(C(N)=O)cc2)CC1`, the inhibition was 3.37% (inactive).

With `N/C(=N\OC(=O)CCCOc1ccc(Cl)cc1Cl)c1nonc1N`, the inhibition was -6.56% (inactive).

On to `CCOC(=O)N1CCC(N2C(=O)c3ccc(C(=O)NCC(OC)OC)cc3C2=O)CC1`, for which the inhibition is 10.6% (inactive).

Turning to `CC(C)(C)c1cc(C(=O)N/N=C/c2c(O)ccc3ccccc23)n[nH]1`, the inhibition is -0.43% (inactive).

Take `COc1cccc(/C=N/NC(=O)C(=O)Nc2cccc3ccccc23)c1O`: the inhibition was 65.7% (active).

For the compound `CC(C)(C)NCCOc1ccccc1F`, the inhibition was 14.1% (inactive).

For the compound `CC(=O)Nc1ccc(NC(=O)CCCc2nc(-c3ccc(C(C)(C)C)cc3)no2)cc1`, the inhibition is 68.3% (active).

In the case of `COc1ccc(C(=O)O)cc1NC(=S)NC(=O)c1ccccc1`, the inhibition was -6.39% (inactive).

`CC(=O)Nc1ccc(NC(=O)c2sc3nc4c(cc3c2N)CCCCCC4)cc1`: the inhibition is -8.57% (inactive).

In the case of `CCCNC(=O)CCCc1nc(-c2ccc(Cl)cc2)no1`, the inhibition was 25.2% (inactive).

As to `COc1ccc(-c2nc(Nc3cc(OC)c(OC)c(OC)c3)c3[nH]cnc3n2)cc1`, the inhibition was 54% (active).

On to `Cc1cc(C(=O)Nc2ccccc2C(F)(F)F)ccc1[N+](=O)[O-]`, for which the inhibition was -8.76% (inactive).

`Cc1ccc(-c2cc(C(=O)OCC(C)C)c3cccc(C)c3n2)cc1`: the inhibition is 3.59% (inactive).

Consider `CCc1ccc(OCC(=O)Nc2nc(C)c(C)s2)c(Br)c1`, for which the inhibition was 77.7% (active).

As for `COc1ccc(C(=O)C[n+]2ccc(N)c(C)c2C)cc1`, the inhibition is 33% (active).

As for `OCCNc1nc(Nc2ccc(N3CCOCC3)cc2)nc2c1ncn2-c1ccccc1`, the inhibition is 28.7% (inactive).

For the compound `CCn1c(=O)[nH]c(=O)c2c(C(F)(F)F)cc(C(F)(F)F)nc21`, the inhibition was -11.4% (inactive).

With `COc1cc(Nc2nccn3c(-c4cccc(NC(C)=O)c4)cnc23)cc(OC)c1OC`, the inhibition is 51.5% (active).

`c1cncc(Nc2nccc(Nc3ccc(N4CCOCC4)cc3)n2)c1`: the inhibition was 2.14% (inactive).

For the compound `Cc1ccc(-c2cc(C(=O)Nc3ccc(Br)cc3Br)c3ccccc3n2)o1`, the inhibition was -7.27% (inactive).

For `O=C(N/N=C/c1cc(Br)ccc1O)c1cc(-c2cccs2)[nH]n1`, the inhibition is 65.8% (active).

Turning to `Cc1nc(-c2cncc(-c3ccc(F)cc3)c2)cc(=O)[nH]1`, the inhibition is 5.59% (inactive).

Consider `CNC(=O)c1cc(F)ccc1Nc1cc(Nc2ccc3nc[nH]c3c2)ncc1C(F)(F)F`, for which the inhibition is -9.89% (inactive).

Turning to `COCc1cc(C(C)=O)ccc1OCC(=O)c1cc(C)n(-c2ccc(F)cc2)c1C`, the inhibition was -1.2% (inactive).

Regarding `COc1cc(Nc2cc(-c3nocc3-c3cnn(C)c3)ccn2)ccc1N1CCOCC1`, the inhibition is 15% (inactive).

On to `CCC/C=N/NC(=O)c1cc(OC)c(OC)c(OC)c1`, for which the inhibition was 59.2% (active).

For `CCN1CCN(C(=O)c2ccc(OC)cc2OC)CC1`, the inhibition is 2.8% (inactive).

For `CCOC(=O)c1sc2nc(C)nc(OCc3ccccc3C)c2c1C`, the inhibition is -7.17% (inactive).

`CC[C@]1(O)CC2CN(CCc3c([nH]c4ccccc34)[C@@](C(=O)OC)(c3cc4c(cc3OC)N(C=O)[C@H]3[C@@](O)(C(=O)OC)[C@H](OC(C)=O)[C@]5(CC)C=CCN6CC[C@]43[C@@H]65)C2)C1` (stereo not given in full): the inhibition is 50.8% (active) and 57.9% (active) and 55.9% (active).

For the compound `Clc1nc(NCCN2CCOCC2)c2ncn(-c3ccccc3)c2n1`, the inhibition is -5.11% (inactive).

Consider `N#Cc1cc(-c2ccnc(Nc3ccc(-n4cnc(-c5ccccn5)n4)cc3)n2)cc(N2CCOCC2)c1`, for which the inhibition was 43.5% (active).

With `CC(=O)C(C)(C)OC(=O)Nc1nccs1`, the inhibition was 4.65% (inactive).

`O=C(NC1CCCc2ccccc21)c1ccc2nccnc2c1` (stereo not given): the inhibition is -5.54% (inactive).

Turning to `FC(F)(F)c1cnc(Nc2ccc(N3CCOCC3)cc2)cc1-n1ncc2ccccc21`, the inhibition was -4.45% (inactive).

Regarding `COc1cccc(C(=O)Nc2nc(-c3ccc(C)c(C)c3)cs2)c1OC`, the inhibition is -6.84% (inactive).

In the case of `S=C(Nc1nc2ccccc2[nH]1)Nc1nc2ccccc2[nH]1`, the inhibition is -3.78% (inactive).

As to `COc1ccc(-c2nc(Nc3cc(OC)c(OC)c(OC)c3)c3ncn(C(C)C)c3n2)cc1`, the inhibition is 23.6% (inactive).

For `O=S(=O)(c1ccc2c(c1)OCCCO2)N1CCCc2ccccc21`, the inhibition was 63.8% (active).

Consider `O=C(NC1CCCC1)c1ccc(N2CCC(NCCc3ccco3)CC2)cc1`, for which the inhibition was -1.18% (inactive).

Take `Cc1ccc(Nc2nc(-c3ccc(Cl)cc3)cs2)cc1`: the inhibition is -86.7% (inactive).

As to `Cc1ccc(Nc2nc(-c3ccc(Br)cc3)cs2)cc1Cl`, the inhibition is -7.82% (inactive).

Consider `N#Cc1c(NC(=O)CSc2ccc([N+](=O)[O-])cn2)sc2c1CCCC2`, for which the inhibition is -0.26% (inactive).

In the case of `O=C(c1cc(-c2ccncc2)nc2ccccc12)N1CCN(c2ccccc2)CC1`, the inhibition was 57% (active).

For `c1ccc2c(N3CCCCCC3)nc(CN3CCCCC3)nc2c1`, the inhibition is 3.64% (inactive).

Take `O=C(NCCc1ccccc1)c1ccc(C(=O)c2ccccc2)o1`: the inhibition was -31.4% (inactive).

For `COc1ccc(-c2cc(C(=O)Nc3ccccc3)c3ccccc3n2)cc1`, the inhibition is -2.31% (inactive).

On to `COc1cc(/C=C2/SC(N)=NC2=O)cc(OC)c1OC`, for which the inhibition was 6.04% (inactive).

With `Cc1c(/C=N/NC(N)=S)c2ccccc2n1C`, the inhibition is -7.34% (inactive).

`COc1ccc(C2CC(=O)NC3=C2C(=O)CC(c2ccccc2Cl)C3)cc1` (stereo not given): the inhibition is 6.64% (inactive).

Consider `O=C(Nc1ccc(-c2nc3ccccc3o2)cc1)c1ccc(Oc2ccccc2)cc1`, for which the inhibition is -4.71% (inactive).

Regarding `O=[N+]([O-])c1ccc(-c2csnn2)cc1`, the inhibition was -3.36% (inactive).

`CCCn1c(=O)[nH]c2c(C(N)=O)nc(-c3cn(C)nc3C)nc21`: the inhibition was -23% (inactive).

On to `CCOc1ccc(C2C(C(=O)NC)=C(C)Nc3nc4ccccc4n32)cc1OC` (stereo not given), for which the inhibition is -6.37% (inactive).

As to `Cc1nnc(SCc2cccc3ccccc23)[nH]c1=O`, the inhibition was -2.21% (inactive).

As to `COc1ccccc1C1C(C(=O)N2CCCCC2)=C(C)Nc2nc3ccccc3n21` (stereo not given), the inhibition was 1.41% (inactive).

For the compound `CCOc1cc(/C=C2/C(=N)N3N=C(CC)SC3=NC2=O)cc(Cl)c1OCCOc1ccccc1`, the inhibition was -11.5% (inactive).

As to `O=C(CC1(O)C(=O)Nc2c(C(F)(F)F)cccc21)c1ccc(Cl)s1` (stereo not given), the inhibition is -1.56% (inactive).

Consider `Cc1ccc(Nc2nc(-c3ccccn3)cs2)cc1C`, for which the inhibition was 49.9% (active).

As to `N=C1C(c2nc3ccccc3s2)=C(O)CN1c1cccc(F)c1`, the inhibition was 31.9% (active).

Consider `COc1ccc(C(=O)NCC(=O)NNc2ncnc(N)c2[N+](=O)[O-])c(OC)c1`, for which the inhibition is 11.1% (inactive).

For the compound `CCOc1ccc(Nc2nc(Nc3ccc(C(C)=O)cc3)nc(C)c2[N+](=O)[O-])cc1`, the inhibition is 6.26% (inactive).

With `Cc1[nH]c2ccccc2c1/C=N/NC(=O)/C(=C/c1ccccc1O)NC(=O)c1ccccc1`, the inhibition is 83% (active).

With `COc1ccc(CNC(=O)c2ccccc2N(Cc2ccccc2)S(=O)(=O)c2ccc(C)cc2)cc1`, the inhibition is 1.46% (inactive).

Consider `CCOC(=O)c1ccc(Nc2c(-c3ccccc3)c(=O)c2=O)cc1`, for which the inhibition was -7.89% (inactive).

Consider `Cn1ncc2c(NCc3cccnc3)ncnc21`, for which the inhibition is 3.93% (inactive).

For the compound `CCOC(=O)C(CC)Sc1nnc2c(n1)[nH]c1ccc(F)cc12` (stereo not given), the inhibition is -2.45% (inactive).

For the compound `Cc1cccnc1NC(=S)NC(=O)c1cc2ccccc2o1`, the inhibition was -26.1% (inactive).

Take `O=C(Nc1ccc2c(c1)OCCO2)Nc1nnc(N2CCCCCC2)s1`: the inhibition was -9.25% (inactive).

Regarding `CC1CCc2c(sc(NC(=O)c3ccccc3F)c2C(=O)N2CCOCC2)C1` (stereo not given), the inhibition is -2.16% (inactive).

For `Cc1nc2scc(-c3cccs3)c2c(=O)n1N`, the inhibition was 4.54% (inactive).

As to `O=C(CCSc1ccccc1)Nc1cccc2ccc(-n3ccnc3)nc12`, the inhibition is -3.58% (inactive).
